8 compounds from PubChem BioAssay (NCI) can be followed below.

Test [1] in a line: NCI Yeast Anticancer Drug Screen. Data for the rad50 strain (AID 155).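 Further: 0% = growth of vehicle-only cultures of the same strain.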 To be noted: S. cerevisiae rad50 strain growth inhibition, stronger effect = higher value. A digest of the protocol:
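A DNA repair-deficient yeast mutant serves as the test organism; compound-induced growth inhibition is calculated against vehicle-treated cells.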

Test [2] in a line: NCI Yeast Anticancer Drug Screen. Data for the mec2-1 strain (AID 157). To be noted: S. cerevisiae mec2-1 strain, stronger effect = higher value. A digest of the protocol: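 Strain: mec2-1 (DNA repair/cell cycle alteration). Compound exposure, then growth measured; inhibition expressed relative to vehicle.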
The nature of test [3]: NCI Yeast Anticancer Drug Screen. Data for the sgs1 mgt1 strain (AID 161).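 Further: 0% = growth of cultures given vehicle only.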 To be noted: S. cerevisiae sgs1 mgt1 strain, stronger effect = higher value. A digest of the protocol:
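Genetically altered yeast, compound exposure, growth inhibition relative to vehicle.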

Test [4] can be described thus: NCI Yeast Anticancer Drug Screen. Data for the cln2 rad14 strain (AID 165).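 Further: 0% = growth equal to vehicle treated cultures.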 The following applies: S. cerevisiae cln2 rad14 strain, stronger effect = higher value. In short, it runs like this:
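Compounds are applied to the cln2 rad14 yeast strain, and growth is then compared with that of vehicle-treated cultures to give inhibition.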

Test [5] in a line: NCI Yeast Anticancer Drug Screen. Data for the bub3 strain (AID 167). The following applies: S. cerevisiae bub3 mutant strain, stronger effect = higher value. A digest of the protocol: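 Inhibition values come from growth of compound-treated mutant yeast normalised to vehicle-treated controls.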
The nature of test [6]: NCI Yeast Anticancer Drug Screen. Data for the mlh1 rad18 strain (AID 175). To be noted: S. cerevisiae mlh1 rad18 strain growth inhibition, stronger effect = higher value. In short, it runs like this:
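Read-out is yeast growth inhibition, calculated against vehicle-only controls. The compound was applied to a strain engineered with DNA damage repair alterations.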

[7] abbreviates: at 5.0 µM (retest, dose inferred, filed as 0.5).
The mark [8] stands for this setting: at 50.0 µM (retest, dose inferred, filed as 5.0).

Molecules are shown by their SMILES. Values joined by “and” are separate entries in the source; they are usually repeats but may differ in a detail not shown here. Equal values may be shown once. This is part of a sample that, as a whole, favours compounds with a hit. Of some 79,000 tested, about 15% had one in any assay. Some structures have more than one record in an assay (separate samples or runs), and their calls can disagree. Active and inactive are the calls of the source. No stated cut-off is given here; in the data, active means growth inhibition above about 70%; inactive means the rest.

`CCCCCCCN`: the growth inhibition in test [1] (setting [7]) is 1% (inactive); in test [1] (setting [8]), 89% (active); in test [1] (at 50.0 µM) it was 50% (inactive); in test [2] (setting [7]), -9% (inactive); in test [2] (setting [8]), 85% (active); in test [2] (at 50.0 µM) it was 20.9% (inactive). The growth inhibition in test [3] (setting [7]) was -2% (inactive); in test [3] (setting [8]), 91% (active); in test [3] (at 50.0 µM) it was 19.9% (inactive); in test [4] (setting [7]), -5% (inactive); in test [4] (setting [8]) it was 52% (inactive); in test [4] (at 50.0 µM), 33.7% (inactive). Besides, the growth inhibition in test [5] (setting [7]) was -2% (inactive); in test [5] (setting [8]), 86% (active); in test [5] (at 50.0 µM) it was 12.1% (inactive); in test [6] (setting [7]), -5% (inactive); in test [6] (setting [8]), 88% (active); in test [6] (at 50.0 µM) it was 48.1% (inactive).

On to `CC(C)(C)OC(=O)NCCc1cccc2c1oc1c(CCC(=O)O)cccc12`, for which the growth inhibition is -14% (inactive) in test [1] (setting [7]); 76% (active) in test [1] (setting [8]); 89.6% (active) in test [1] (at 50.0 µM); -1% (inactive) in test [2] (setting [7]); 95% (active) in test [2] (setting [8]); 78.4% (active) in test [2] (at 50.0 µM). Further, the growth inhibition in test [3] (setting [7]) is 3% (inactive); in test [3] (setting [8]), 53% (inactive); in test [3] (at 50.0 µM) it was 68.7% (inactive); in test [4] (setting [7]), -16% (inactive); in test [4] (setting [8]) it was 99% (active); in test [4] (at 50.0 µM), 87% (active). Besides, the growth inhibition in test [5] (setting [7]) was -20% (inactive); in test [5] (setting [8]), 88% (active); in test [5] (at 50.0 µM), 79.6% (active); in test [6] (setting [7]), -7% (inactive); in test [6] (setting [8]) it was 96% (active); in test [6] (at 50.0 µM) it was 83.5% (active).

As to `CCOC(CN=c1nc(N(C)C)ss1)OCC`, the growth inhibition in test [1] (setting [7]) was 1% (inactive); in test [1] (setting [8]), -20% (inactive); in test [1] (at 50.0 µM) it was 2.75% (inactive); in test [2] (setting [7]), -9% (inactive); in test [2] (setting [8]), -12% (inactive); in test [2] (at 50.0 µM), -8% (inactive). The growth inhibition in test [3] (setting [7]) is 11% (inactive); in test [3] (setting [8]), -19% (inactive); in test [3] (at 50.0 µM) it was -3.95% (inactive); in test [4] (setting [7]), -22% (inactive); in test [4] (setting [8]), -24% (inactive); in test [4] (at 50.0 µM), 7.85% (inactive). Further, the growth inhibition in test [5] (setting [7]) is -1% (inactive); in test [5] (setting [8]), -9% (inactive); in test [5] (at 50.0 µM), 43.4% (inactive); in test [6] (setting [7]), -5% (inactive); in test [6] (setting [8]), -7% (inactive); in test [6] (at 50.0 µM), -15.3% (inactive).

`COc1cc(NCCCCCCC2CCCCN2)c2ncccc2c1` (centres undefined): the growth inhibition is 0% (inactive) and 4% (inactive) in test [1] (setting [7]); 81% (active) and 71% (active) in test [1] (setting [8]); 50.5% (inactive) and 85.7% (active) in test [1] (at 50.0 µM); -1% (inactive) in test [2] (setting [7]); 47% (inactive) and 23% (inactive) in test [2] (setting [8]); 49.2% (inactive) and 45.4% (inactive) in test [2] (at 50.0 µM). Moreover, the growth inhibition in test [3] (setting [7]) is -7% (inactive) and 0% (inactive); in test [3] (setting [8]), 71% (active) and 81% (active); in test [3] (at 50.0 µM), 40.6% (inactive) and 88% (active); in test [4] (setting [7]), 5% (inactive) and 3% (inactive); in test [4] (setting [8]) it was 27% (inactive) and 61% (inactive); in test [4] (at 50.0 µM), 14.1% (inactive) and 11.3% (inactive). In addition, the growth inhibition was 1% (inactive) and 4% (inactive) in test [5] (setting [7]); 54% (inactive) and 37% (inactive) in test [5] (setting [8]); 53.4% (inactive) and 71.5% (active) in test [5] (at 50.0 µM); 3% (inactive) and 2% (inactive) in test [6] (setting [7]); 89% (active) and 78% (active) in test [6] (setting [8]); 61% (inactive) and 94.5% (active) in test [6] (at 50.0 µM).

For the compound `CC(C)(Cc1nocc1C(C)(C)CC#N)c1cc(CC(C)(C)C2(C)OCCO2)no1`, the growth inhibition is -4% (inactive) in test [1] (setting [7]); 0% (inactive) in test [1] (setting [8]); -9.6% (inactive) in test [1] (at 50.0 µM); 0% (inactive) in test [2] (setting [7]); -1% (inactive) in test [2] (setting [8]); 9.45% (inactive) in test [2] (at 50.0 µM). Further, the growth inhibition in test [3] (setting [7]) was -8% (inactive); in test [3] (setting [8]), 1% (inactive); in test [3] (at 50.0 µM), -7.8% (inactive); in test [4] (setting [7]), 2% (inactive); in test [4] (setting [8]), -6% (inactive); in test [4] (at 50.0 µM) it was 25.3% (inactive). In addition, the growth inhibition in test [5] (setting [7]) was -7% (inactive); in test [5] (setting [8]), -6% (inactive); in test [5] (at 50.0 µM), -47.8% (inactive); in test [6] (setting [7]), -3% (inactive); in test [6] (setting [8]), -4% (inactive); in test [6] (at 50.0 µM), -9.8% (inactive).

Turning to `O=C1NC(=O)c2c1cccc2[N+](=O)[O-]`, the growth inhibition is -7% (inactive) in test [1] (setting [7]); 31% (inactive) and 12% (inactive) in test [1] (setting [8]); -4.8% (inactive) and 18.4% (inactive) in test [1] (at 50.0 µM); -20% (inactive) and 2% (inactive) in test [2] (setting [7]); 4% (inactive) and 8% (inactive) in test [2] (setting [8]); -4% (inactive) and 25% (inactive) in test [2] (at 50.0 µM). The growth inhibition in test [3] (setting [7]) was -2% (inactive) and 0% (inactive); in test [3] (setting [8]), 0% (inactive) and 8% (inactive); in test [3] (at 50.0 µM) it was 9.25% (inactive) and -3.15% (inactive); in test [4] (setting [7]), -5% (inactive) and 0% (inactive); in test [4] (setting [8]), -6% (inactive) and -5% (inactive); in test [4] (at 50.0 µM), 45.3% (inactive) and 50.4% (inactive). The growth inhibition is 37% (inactive) and -2% (inactive) in test [5] (setting [7]); -4% (inactive) and 8% (inactive) in test [5] (setting [8]); -1.4% (inactive) and 20.1% (inactive) in test [5] (at 50.0 µM); -4% (inactive) and -3% (inactive) in test [6] (setting [7]); 3% (inactive) and 13% (inactive) in test [6] (setting [8]); 8.5% (inactive) and 2.2% (inactive) in test [6] (at 50.0 µM).

For `O=C1CSC(=S)N1c1ccc(F)c(F)c1`, the growth inhibition is 4% (inactive) in test [1] (setting [7]); 90% (active) in test [1] (setting [8]); 97.5% (active) in test [1] (at 50.0 µM); -12% (inactive) in test [2] (setting [7]); 95% (active) in test [2] (setting [8]); 97.2% (active) in test [2] (at 50.0 µM). The growth inhibition is 4% (inactive) in test [3] (setting [7]); 94% (active) in test [3] (setting [8]); 97% (active) in test [3] (at 50.0 µM); -3% (inactive) in test [4] (setting [7]); 43% (inactive) in test [4] (setting [8]); 86.2% (active) in test [4] (at 50.0 µM). Further, the growth inhibition was 0% (inactive) in test [5] (setting [7]); 92% (active) in test [5] (setting [8]); 96.3% (active) in test [5] (at 50.0 µM); -3% (inactive) in test [6] (setting [7]); 95% (active) in test [6] (setting [8]); 96.4% (active) in test [6] (at 50.0 µM).

`C=CCC(O)c1ccc(C(C)C)cc1` (centres undefined): the growth inhibition is 3% (inactive) in test [1] (setting [7]); 7% (inactive) in test [1] (setting [8]); 18.9% (inactive) and -7.9% (inactive) in test [1] (at 50.0 µM); 1% (inactive) in test [2] (setting [7]); -3% (inactive) in test [2] (setting [8]); -7.55% (inactive) and -1.05% (inactive) in test [2] (at 50.0 µM). Moreover, the growth inhibition is -2% (inactive) in test [3] (setting [7]); 1% (inactive) in test [3] (setting [8]); -5.65% (inactive) and 13.1% (inactive) in test [3] (at 50.0 µM); -3% (inactive) in test [4] (setting [7]); 0% (inactive) in test [4] (setting [8]); -5% (inactive) and 16.4% (inactive) in test [4] (at 50.0 µM). Also, the growth inhibition in test [5] (setting [7]) was 10% (inactive); in test [5] (setting [8]), 16% (inactive); in test [5] (at 50.0 µM) it was -2.85% (inactive) and -2.2% (inactive); in test [6] (setting [7]) it was 0% (inactive); in test [6] (setting [8]) it was 7% (inactive); in test [6] (at 50.0 µM), 15.4% (inactive) and -13.9% (inactive).
